40 compounds from PubChem BioAssay (EPA / NIEHS) can be followed below.

The term AC50 denotes the concentration giving half of the maximal activity seen.

Each structure is given as a SMILES string. Calls of active or inactive are those of the source. Rule for the calls: active = hit-call score of the fitted dose curve at least 0.9, where 1 is the maximum; inactive = score below 0.9.

Read-out in this test: urokinase plasminogen activator (uPA), PLAU (gene 5328)
As to the kind of experiment: BSK_KF3CT_uPA: BioMAP Diversity Plus: KF3CT Assay for urokinase plasminogen activator (uPA) Biomarker Activity (AID 2283075). The conditions noted are these: primary human keratinocytes with fibroblasts; actives raise or lower the signal. The method, then: BSK_KF3CT is a cell-based, multiplexed-readout assay that uses keratinocytes and foreskin fibroblasts, a human skin primary cell co-culture, with measurements taken at 24 hours after chemical dosing in a 96-well plate.BSK_KF3CTA is an assay component measured in the BSK_KF3CT assay. It measures uPA antibody related to regulation of gene expression using ELISA technology.Data from the assay component BSK_KF3CTA was analyzed into 1 assay endpoint. This assay endpoint, BSK_KF3CTA, was analyzed with bidirectional fitting relative to DMSO as the negative control and baseline of activity. Using a type of binding reporter, gain or loss-of-signal activity can be used to understand changes in the signaling as they relate to the gene PLAU. Furthermore, this assay endpoint can be referred to as a primary readout, because this assay has produced multiple assay endpoints where this one serves a signaling function. To generalize the intended target to other relatable targets, this assay endpoint is annotated to the protease intended target family, where the subfamily is serine protease.
The levels of cell surface (or secreted, indicated by the prefix "s") biomarker endpoints were measured by ELISA. Overt cytotoxicity to cells in confluent adherent cultures (all systems other than the BT system) was assessed by measuring total protein levels using sulforhodamine B (SRB) staining in parallel cultures at the time of biomarker measurements, indicated as SRB endpoints. For proliferation assays for adherent cell types, individual cell types are cultured at sub-confluence and relative cell numbers quantified by SRB staining at time points optimized for each system (48 h: 3C and CASM3C systems; 72 h: BT and HDF3CGF systems; 96 h: SAg system). SRB was performed by staining cells with 0.1% SRB after fixation with 10% TCA and reading wells at 560 nm.Viability and proliferation of PBMC (T cells) was quantified by Alamar Blue reduction for the SAg and BT systems. For PBMC viability (referred to as PBMC Cytotoxicity within the assay endpoint names), cells were plated (75,000/well in a 96-well plate) and then chemical samples added for 1 h before addition of activators, SEB and TSST-1 (20 ng/mL final concentration each). Cells were incubated for 90 h. Then, Alamar Blue (20 uL/well) (Invitrogen, Cat DAL1100) was added for 6 h, and the plates were read with a fluorescence microplate reader at 546/580 nm (excitation/emission). For PBMC proliferation, cells were plated and activated as above but incubated for only 16 h prior to addition of Alamar Blue. Plates were read after 6 h.
On to `CCCOC(=O)c1ccc(C(=O)OCCC)nc1`, for which the outcome was inactive.
For `S=C([S-])NCCNC(=S)[S-].[Mn+2]`, the result was inactive.
For `O=C(c1ccc(O)cc1O)c1ccc(O)cc1O`, the outcome was inactive.
Regarding `COCCO`, the outcome was inactive.
Turning to `COC(=O)c1c(Cl)nn(C)c1S(=O)(=O)NC(=O)Nc1nc(OC)cc(OC)n1`, the result was inactive.
With `O=C(Nc1ccc([N+](=O)[O-])cc1Cl)c1cc(Cl)ccc1O`, the AC50 is 0.266 µM (active).
Take `COC(=O)c1ccccc1S(=O)(=O)NC(=O)Nc1nc(OC(F)F)cc(OC(F)F)n1`: the outcome was inactive.
On to `CCCN(CCC)c1c([N+](=O)[O-])cc(C(F)(F)F)c(N)c1[N+](=O)[O-]`, for which the concentration at half-maximal activity (AC50) was 37.3 µM (active).
For the compound `COC(=O)c1ccc(I)cc1S(=O)(=O)NC(=O)Nc1nc(C)nc(OC)n1`, the result was inactive.
As for `CC(=O)S[C@@H]1CC2=CC(=O)CC[C@]2(C)[C@H]2CC[C@@]3(C)[C@@H](CC[C@@]34CCC(=O)O4)[C@H]12`, the outcome was inactive.
Same read-out and setting: under `CCN(CC)C(=O)c1cccc(C)c1` stands “inactive”; under `C#CCOC(=O)[C@@H](C)Oc1ccc(Oc2ncc(Cl)cc2F)cc1`, “inactive”; under `Cc1nn(C)c(Oc2ccccc2)c1C=NOCc1ccc(C(=O)OC(C)(C)C)cc1`, “inactive”.
In the case of `O=C(O)C1(C(=O)Nc2ccc(Cl)cc2Cl)CC1`, the result was inactive.
Turning to `CCOC(=O)NCCOc1ccc(Oc2ccccc2)cc1`, the result was inactive.
As to `OB(O)O`, the result was inactive.
For the compound `CCCCCOC(=O)COc1cc(N2C(=O)C3=C(CCCC3)C2=O)c(F)cc1Cl`, the result was inactive.
Regarding `CC(C)CCCCCCc1ccc(O)cc1`, the AC50 is 9.65 µM (active).
Turning to `COC(=O)c1cccc(C)c1S(=O)(=O)NC(=O)Nc1nc(OCC(F)(F)F)nc(N(C)C)n1`, the result was inactive.
Take `COC(=O)c1ccccc1C(=O)O`: the result was inactive.
The same measure, in the same setting: under `CCOC(=O)c1ccc(O)cc1` stands “inactive”; under `O=C(c1ccccc1)C1CCCCC1`, “inactive”; under `C=CCOC(Cn1ccnc1)c1ccc(Cl)cc1Cl` (stereo not given), “inactive”.
In the case of `CSC(=O)c1cccc2nnsc12`, the outcome was inactive.
On to `C[C@]12CC[C@@H]3c4ccc(O)cc4C[C@@H](CCCCCCCCCS(=O)CCCC(F)(F)C(F)(F)F)[C@H]3[C@@H]1CC[C@@H]2O` (stereo not given in full), for which the result was inactive.
With `CN(C)C(=O)Nc1ccc(Cl)c(Cl)c1`, the result was inactive.
The same measure, in the same setting: the result for `CCCCOCCOCCOCc1cc2c(cc1CCC)OCO2` reads “inactive”; that for `CC(C)(C)[C@@H](O)[C@@H](Cc1ccc(Cl)cc1)n1cncn1`, “inactive”; that for `COC(=O)c1ccc(CNS(C)(=O)=O)cc1S(=O)(=O)NC(=O)Nc1nc(OC)cc(OC)n1`, “inactive”.
As to `CCOC(=O)C(C)Oc1ccc(Oc2nc3ccc(Cl)cc3o2)cc1` (stereo not given), the result was inactive.
The same measure, in the same setting: under `CCCCOC(=O)C(C)Oc1ccc(Oc2ccc(C(F)(F)F)cn2)cc1` (stereo not given) stands “inactive”; under `O=C(O)c1ccccc1`, “inactive”.
Regarding `CCOC(=O)COc1cc(-n2ncc(C(F)(F)F)c(C)c2=O)c(F)cc1Cl`, the outcome was inactive.
In the case of `CCCN(CCC)C(=O)SCC`, the outcome was inactive.
With `COC(=O)CSc1cc(N=c2sc(=O)n3n2CCCC3)c(F)cc1Cl`, the outcome was inactive.
For `CC(C)(c1ccc(O)cc1)c1ccc(O)cc1`, the result was inactive.
For the compound `CCCCC(CC)COC(=O)c1ccccc1C(=O)O` (stereo not given), the outcome was inactive.
As for `CCN(Cc1c(F)cccc1Cl)c1c([N+](=O)[O-])cc(C(F)(F)F)cc1[N+](=O)[O-]`, the result was inactive.
Same read-out and setting: the result for `C[C@]12C[C@H](O)[C@H]3[C@@H](CCC4=CC(=O)CC[C@@]43C)[C@@H]1CC[C@@H]2C(=O)CO` reads “inactive”.
Consider `C#C[C@]1(O)CC[C@H]2[C@@H]3CCC4=CC(=O)CC[C@@H]4[C@H]3CC[C@@]21CC`, for which the outcome was inactive.
